“And” between values parts separate entries of the source, which are not always exact repeats. Equal entries are not always repeated. Inconclusive results are not listed. Entries that show only a call come without a potency. The source made the active and inactive calls. Unless noted, calls come from the whole dose curve; as a rule, active = well fitted curve in the direction sought with a large enough effect; inconclusive = small, poorly fitted or top-dose-only effect, or another doubt; inactive = no such curve, though single readings can be large; an effect the other way counts as inactive or inconclusive.
Experiments:
[1] = target: alpha-glucosidase (Oryza sativa, rice) (UniProt Q653V4); experiment: Counterscreen for Glucocerebrosidase Inhibitors: qHTS Assay for Rice alpha-Glucosidase at pH 5.0 (AID 997)
Method in brief: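 Rice alpha-glucosidase (4 nM final) with 400 uM 4-methylumbelliferyl-alpha-D-glucopyranoside in citrate buffer pH 5.0, 20 min at room temperature, stopped at pH 10; fluorescence 365/440 nm, compounds 0.7 nM–77 uM, AC50 from Hill fits.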

[2] = Validation of Assay for Modulators of Lamin A Splicing (AID 1459; active = well fitted curve in the direction sought with a large enough effect in the signal ratio; the % refers to the signal ratio;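 note: cells exposed to compound for two days before reading; ratio rise marks activators and ratio drop marks inhibitors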)
Method in brief: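 HeLa S3 lamin A-EGFP/DsRed2 stable clone, 600 cells/well, Opti-MEM 2% FBS; compounds by pin tool; 48 hrs, 37 °C/5% CO2; Acumen 488 nm scan, objects 10-100 um; GFP/RFP intensity ratio.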

[3] = qHTS Assay for Lipid Storage Modulators (AID 1519; calls by dose curve); conditions: Drosophila S3 cells, BODIPY lipid droplet/cell ratio, laser cytometry, cells loaded with oleic acid
Method in brief: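 Cells seeded at 5,000 per well were treated with compounds over a concentration series and loaded with oleic acid (400 uM, as added). Lipid droplet fluorescence (488 nm excitation, 500-530 nm channel) was read by laser-scanning cytometry and normalized to 20 uM Triacsin C.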

[4] = target: DNA repair nuclease/redox regulator APEX1 (Homo sapiens) (UniProt P27695); experiment: qHTS Validation Assay for Inhibitors of the Human Apurinic/apyrimidinic Endonuclease 1 (APE1) (AID 1705;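 note: TAMRA fluorescence gain over two minutes as APE1 cuts a quenched THF abasic duplex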)
Sequence of DNA repair nuclease/redox regulator APEX1 (Homo sapiens) (P27695 whole entry, looked up): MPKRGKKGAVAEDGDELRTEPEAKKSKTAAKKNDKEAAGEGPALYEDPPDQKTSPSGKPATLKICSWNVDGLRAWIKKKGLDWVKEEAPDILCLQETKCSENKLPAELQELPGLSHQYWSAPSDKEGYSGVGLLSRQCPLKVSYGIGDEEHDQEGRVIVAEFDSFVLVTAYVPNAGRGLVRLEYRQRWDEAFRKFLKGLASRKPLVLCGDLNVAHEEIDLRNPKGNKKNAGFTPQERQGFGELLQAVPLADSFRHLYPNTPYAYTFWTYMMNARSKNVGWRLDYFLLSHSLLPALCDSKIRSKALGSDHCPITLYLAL
Method in brief: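 qHTS, 1536-well. APE1 + cpd 15 min RT → 50 nM TAMRA/BHQ-2 THF-abasic dsDNA substrate → kinetic fluorescence, 3 reads/60 s; delta(read3−read1) = reaction progress. No-enzyme buffer = negative control.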

[5] = Counterscreen for APE1 Inhibitors: Fluorescent Dye Displacement Validation Assay (AID 1707)
Method in brief: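 Compounds are scored by their ability to displace Thiazole Orange (250 nM) from a 50 nM TAMRA-tagged duplex bearing a tetrahydrofuran abasic site. Buffer is 50 mM Tris-HCl pH7.5, 50mM NaCl, 2 mM MgCl2, 0.01% Tween-20.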

[6] = target: Endonuclease 4 (Escherichia coli (strain K12)) (UniProt P0A6C1); experiment: Counterscreen for APE1 Inhibitors: qHTS Validation Assay for Inhibitors of Endonuclease IV (AID 1708)
Method in brief: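 qHTS concentration-response format; LOPAC1280 tested under APE1-screen conditions. 2 nM enzyme, 15 min compound preincubation at RT, then 50 nM TAMRA/BHQ-2 abasic substrate; kinetic fluorescence read, three reads at 60 s intervals.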

[7] = qHTS for differential inhibitors of proliferation of Plasmodium falciparum line 7G8 (AID 1815);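 note: parasite growth measured after three days of incubation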; note: potency is the fitted concentration of half-maximal effect
[8] = qHTS for differential inhibitors of proliferation of Plasmodium falciparum line GB4 (AID 1816); conditions: Potency: Plasmodium falciparum GB4 proliferation inhibition;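 note: parasite growth measured after 72 h incubation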; note: potency is the fitted concentration of half-maximal effect
[9] = qHTS for differential inhibitors of proliferation of Plasmodium falciparum line 3D7 (AID 1876); note: potency is the fitted concentration of half-maximal effect
[10] = qHTS for differential inhibitors of proliferation of Plasmodium falciparum line D10 (AID 1877);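 note: parasites grown with compound for 72 h before DNA staining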; note: potency is the fitted concentration of half-maximal effect
[11] = qHTS for differential inhibitors of proliferation of Plasmodium falciparum line Dd2 (AID 1882); conditions: Potency: Plasmodium falciparum Dd2 proliferation inhibition; note: nearly all actives have a fitted effect of over 65% in size; note: potency is the fitted concentration of half-maximal effect
Method in brief: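 Dd2-infected erythrocytes (0.3% parasitemia, 2.5% hematocrit final) incubated with compound 72 h at 37 C, 5% CO2; lysed with saponin/Triton buffer containing SYBR Green I, incubated overnight in the dark, then read by fluorescence (485/535 nm). Normalized to 0.29 uM artemisinin and DMSO.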

[12] = qHTS for differential inhibitors of proliferation of Plasmodium falciparum line W2 (AID 1883); conditions: Potency: Plasmodium falciparum W2 proliferation inhibition;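 note: parasites grown with compound for 72 h before lysis and staining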; note: potency is the fitted concentration of half-maximal effect
[13] = qHTS for differential inhibitors of proliferation of Plasmodium falciparum line HB3 (AID 1886); conditions: Potency: Plasmodium falciparum HB3 proliferation inhibition;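 note: parasites grown with compound for 72 h before SYBR Green readout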; note: potency is the fitted concentration of half-maximal effect
[14] = qHTS Assay for Modulators of Human Peripheral Myelin Protein 22 (PMP22) Expression/Activity (AID 1967; active = well fitted curve in the direction sought with a large enough effect in the signal ratio; the % refers to the signal ratio)
Method in brief: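 Luminescence ratio of Pmp22 promoter-driven green luciferase to EF-alpha-driven red luciferase, in engineered mouse MSC80 Schwann cells, served as read-out. Compounds were incubated 24h; untreated cells defined 0% Activity; curves were classified by r2, magnitude and activity.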

[15] = target: Ferritin light chain (Equus caballus) (UniProt P02791); experiment: qHTS Validation Assay for Identification of Novel General Anesthetics (AID 2323)
Sequence of Ferritin light chain (Equus caballus) (P02791 2-175 limits assumed): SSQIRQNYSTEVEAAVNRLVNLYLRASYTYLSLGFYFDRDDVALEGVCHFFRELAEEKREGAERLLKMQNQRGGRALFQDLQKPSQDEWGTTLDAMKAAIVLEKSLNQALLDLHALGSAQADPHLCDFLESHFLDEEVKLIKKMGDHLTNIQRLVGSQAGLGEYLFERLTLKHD
Method in brief: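 Fluorescence at 535 nm (excitation 380 nm) reported loss of 1-AMA binding to horse-spleen apoferritin (10 uM) in PBS with 50% saturated 1-aminoanthracene, after 10 min room-temperature incubation with compound; values from Hill fits of normalized response.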

[16] = target: ATP-dependent DNA helicase Q1 (Homo sapiens) (UniProt P46063); experiment: qHTS Validation Assay for Inhibitors of RecQ-Like Dna Helicase 1 (RECQ1) (AID 2353)
Sequence of ATP-dependent DNA helicase Q1 (Homo sapiens) (P46063 whole entry, looked up): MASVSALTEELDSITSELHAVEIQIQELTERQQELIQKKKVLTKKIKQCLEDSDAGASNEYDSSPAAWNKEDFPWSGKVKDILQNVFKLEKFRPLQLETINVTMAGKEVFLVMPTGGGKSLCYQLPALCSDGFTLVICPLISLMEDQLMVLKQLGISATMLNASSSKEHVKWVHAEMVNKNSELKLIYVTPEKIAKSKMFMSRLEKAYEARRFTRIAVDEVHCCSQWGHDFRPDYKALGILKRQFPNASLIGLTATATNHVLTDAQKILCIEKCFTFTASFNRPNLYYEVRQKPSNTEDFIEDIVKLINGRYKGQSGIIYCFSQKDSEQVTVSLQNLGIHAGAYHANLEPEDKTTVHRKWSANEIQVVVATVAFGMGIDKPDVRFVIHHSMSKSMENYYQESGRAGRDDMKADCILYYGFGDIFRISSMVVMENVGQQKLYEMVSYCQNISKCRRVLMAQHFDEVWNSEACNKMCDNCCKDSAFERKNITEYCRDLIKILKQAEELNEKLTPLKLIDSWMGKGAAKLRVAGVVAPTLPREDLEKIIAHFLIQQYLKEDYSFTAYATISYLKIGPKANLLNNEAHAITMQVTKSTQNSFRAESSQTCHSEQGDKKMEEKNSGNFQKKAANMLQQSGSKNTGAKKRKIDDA
Method in brief: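 50 nM RECQ1T1 preincubated 15 min with compound in Tris pH 8.0 buffer with MgCl2, DTT, Tween-20 and 2.5 ug/ml poly(dI-dC); started with 200 nM TAMRA/BHQ-2 forked duplex and 2 mM ATP. Unwinding read as fluorescence (525/598 nm), two reads 2 h apart.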

[17] = target: RecQ-like DNA helicase BLM (Homo sapiens) (UniProt P54132); experiment: qHTS Validation Assay for Inhibitors of Bloom's syndrome helicase (BLM) (AID 2364)
Sequence of RecQ-like DNA helicase BLM (Homo sapiens) (P54132 whole entry, looked up): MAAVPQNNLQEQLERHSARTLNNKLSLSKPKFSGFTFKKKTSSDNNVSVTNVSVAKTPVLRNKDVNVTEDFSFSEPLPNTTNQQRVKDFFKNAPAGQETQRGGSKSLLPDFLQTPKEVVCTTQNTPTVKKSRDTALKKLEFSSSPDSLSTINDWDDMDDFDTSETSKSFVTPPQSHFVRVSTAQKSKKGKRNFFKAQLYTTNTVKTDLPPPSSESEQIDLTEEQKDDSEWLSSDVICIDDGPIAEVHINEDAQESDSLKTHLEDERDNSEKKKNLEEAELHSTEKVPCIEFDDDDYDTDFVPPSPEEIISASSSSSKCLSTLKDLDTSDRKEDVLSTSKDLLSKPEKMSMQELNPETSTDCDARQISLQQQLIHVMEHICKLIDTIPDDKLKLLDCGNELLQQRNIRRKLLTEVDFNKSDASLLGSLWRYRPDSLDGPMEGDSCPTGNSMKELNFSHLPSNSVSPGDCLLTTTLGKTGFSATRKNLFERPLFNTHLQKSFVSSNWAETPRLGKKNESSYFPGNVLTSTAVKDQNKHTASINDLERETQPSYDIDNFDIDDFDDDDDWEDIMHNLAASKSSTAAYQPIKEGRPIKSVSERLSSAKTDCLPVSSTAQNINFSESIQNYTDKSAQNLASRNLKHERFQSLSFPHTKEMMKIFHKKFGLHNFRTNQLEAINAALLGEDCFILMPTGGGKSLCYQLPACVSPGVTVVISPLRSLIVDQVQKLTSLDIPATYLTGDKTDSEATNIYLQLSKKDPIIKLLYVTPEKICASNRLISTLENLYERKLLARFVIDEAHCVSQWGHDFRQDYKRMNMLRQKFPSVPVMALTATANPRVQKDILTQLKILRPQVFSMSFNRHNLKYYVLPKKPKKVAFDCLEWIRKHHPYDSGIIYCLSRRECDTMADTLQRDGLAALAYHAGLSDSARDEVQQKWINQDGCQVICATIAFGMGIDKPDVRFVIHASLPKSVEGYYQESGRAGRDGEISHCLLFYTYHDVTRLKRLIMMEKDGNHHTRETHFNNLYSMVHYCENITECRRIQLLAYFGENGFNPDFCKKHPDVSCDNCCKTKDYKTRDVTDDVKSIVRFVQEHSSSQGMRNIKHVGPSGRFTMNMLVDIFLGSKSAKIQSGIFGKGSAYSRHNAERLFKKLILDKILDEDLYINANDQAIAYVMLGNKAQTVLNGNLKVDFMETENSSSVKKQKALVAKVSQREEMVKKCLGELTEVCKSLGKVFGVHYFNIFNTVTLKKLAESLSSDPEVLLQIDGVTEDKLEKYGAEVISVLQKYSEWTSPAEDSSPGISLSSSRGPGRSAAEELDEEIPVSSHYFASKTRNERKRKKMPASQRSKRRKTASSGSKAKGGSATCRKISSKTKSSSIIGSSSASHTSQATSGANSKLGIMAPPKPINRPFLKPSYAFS
Method in brief: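 Forked 20-bp duplex substrate (200 nM, TAMRA/BHQ-2) plus 2 mM ATP added after 15 min compound preincubation with 50 nM enzyme, pH 8.0, poly(dI-dC) 2.5 ug/ml. Strand separation followed by fluorescence (525/598 nm) over 2 h, normalized to enzyme-free and DMSO controls.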

[18] = measured here: cell count channel max response
[19] = measured here: lipid channel max response

Row | Structure (SMILES) | outcome [1] | outcome [2] | activity change, negative = inhibition ([3]; at 25.7 µM (top of the series)) | max response [3, 18] | max response [3, 19] | Potency [4] | Potency [5] | Potency [6] | Potency [7] | Potency [8] | Potency [9] | Potency [10] | Potency [11] | Potency [12] | Potency [13] | outcome [14] | Potency [15] | Potency [16] | Potency [17] | activity change, negative = inhibition ([3]; at 57.5 µM (top of the series))
1 | COc1ccc(-c2ccc(N)[n+](CCCC(=O)O)n2)cc1 | inactive | inactive | -0.132% (inactive) | 3.21% | 7.04% | inactive | inactive | inactive | inactive | inactive | inactive | inactive | inactive | inactive | inactive | inactive | inactive | inactive | inactive | 
2 | O=c1[nH]c(=O)c2nc3ccccc3nc2[nH]1 | inactive | inactive |  | -11.1% | -9.17% | inactive | inactive | inactive |  | inactive |  |  | inactive |  | inactive |  | inactive |  |  | -0.305% (inactive)
3 | N[C@@H](CCC(=O)N[C@H](CSN=O)C(=O)NCC(=O)O)C(=O)O |  | inactive |  | -20.1% | -19.6% | inactive | inactive | inactive | inactive | inactive | inactive | inactive | inactive | inactive | inactive |  | inactive | inactive |  | 0.446% (inactive)
4 | COc1ccccc1N1CCN(CCCCNC(=O)c2ccc3ccccc3c2)CC1 | inactive | inactive | 0.195% (inactive) | 1.63% | 1.88% | inactive | inactive | inactive | 7.08 µM (active) | 10 µM (active) | 2 µM (active) | 10 µM (active) | 10 µM (active) | 2.51 µM (active) | 5.01 µM (active) |  |  |  | inactive | 
5 | O=C(O)CCC(=O)N1CCCC1C(=O)O (configuration not stated) |  | inactive |  | 29.3% | 27.9% | inactive | inactive | inactive | inactive | inactive | inactive | inactive | inactive | inactive | inactive | inactive | inactive | inactive |  | -1.81% (inactive)
6 | CN[C@H](CC(=O)O)C(=O)O | inactive | inactive |  | 12.1% | 14.4% | inactive | inactive | inactive | inactive | inactive | inactive | inactive | inactive | inactive | inactive | inactive | inactive | inactive | inactive | 3.39% (inactive)
7 | COc1ccc(C(=O)NCc2cccnc2)cc1C(=O)NCc1cccnc1 | inactive | inactive | 1.2% (inactive) | -2.62% and -3.84% | -2.28% and -1.65% | inactive | inactive | inactive |  | inactive | inactive | inactive | inactive |  | inactive | inactive | inactive |  |  | 1.17% (inactive)
8 | NC(N)=[N+]1CCc2ccccc2C1 | inactive | inactive |  | 6.74% | -12.8% | inactive | inactive | inactive | inactive | inactive | inactive | inactive | inactive | inactive | inactive |  | inactive | inactive | inactive | 1.3% (inactive)
9 | CC(N)=NCCCC[C@@H](N)C(=O)O |  | inactive |  | 1.29% | 2.75% | inactive | inactive | inactive | inactive | inactive | inactive | inactive | inactive | inactive | inactive | inactive | inactive | inactive |  | -0.966% (inactive)
10 | NC(C(=O)N[C@@H]1C(=O)N2C(C(=O)O)=C(Cl)CS[C@H]12)c1ccccc1 (some centres not stated) |  | inactive |  | -29.4% | -32.3% | inactive | inactive | inactive | inactive | inactive | inactive | inactive | inactive | inactive | inactive | inactive | inactive | inactive |  | -2.36% (inactive)
11 | O=C(O)c1cccnc1C(=O)O | inactive | inactive |  | 9.96% | 12.5% | inactive | inactive | inactive | inactive | inactive | inactive | inactive |  | inactive | inactive | inactive | inactive |  |  | 1.68% (inactive)
12 | NCCS(=O)O | inactive | inactive |  | -10.2% and 4.71% | -16.1% and 6.07% | inactive | inactive | inactive | inactive | inactive | inactive | inactive |  | inactive | inactive | inactive | inactive |  |  | -6.29% (inactive) and 1.76% (inactive)
13 | CC1=C(/C=C/C(C)=C/C=C/C(C)=C\C(=O)O)C(C)(C)CCC1 |  | inactive |  | 3.57% | 13.6% | inactive | inactive | inactive | 7.94 µM (active) | 12.6 µM (active) | 14.1 µM (active) |  |  | 8.91 µM (active) | 10 µM (active) |  |  | inactive |  | 6.72% (inactive)
14 | C=C(C)C1CC=C(C(=O)O)CC1 (configuration not stated) |  | inactive |  | 16.2% and 48.1% | 18.4% and 48.7% | inactive | inactive | inactive | inactive | inactive | inactive | inactive | inactive | inactive | inactive | inactive | inactive | inactive | inactive | 0.974% (inactive) and 1.72% (inactive)
15 | CN1CCC2(CCN3CCc4c(oc5ccccc45)C3C2)N(C)C1=O (configuration not stated) |  | inactive |  | 45.8% | 48% | inactive | inactive | inactive |  | inactive |  | inactive | inactive |  |  |  | inactive | inactive |  | -0.497% (inactive)
